Laboratory results: PubChem BioAssay AID504332 (National Center for Advancing Translational Sciences (NCATS), 2011)
In all, about 350,000 compounds went through this assay and about 31,000 (8.9%) were called active. Entries that show only a call come without a potency. Roughly 15% stayed inconclusive and do not appear here. This excerpt belongs to a sample that is enriched for actives. A number with no mark means an inactive call. Calls follow the shape of the dose curve; as a rule, active = well fitted inhibition curve with a large enough effect; inconclusive = small, poorly fitted or top-dose-only effect; inactive = no such curve, though single readings can be large or run the other way.

What follows are compounds tested against Histone-lysine N-methyltransferase EHMT2 (Homo sapiens) (UniProt Q96KQ7) (assay: qHTS Assay for Inhibitors of Histone Lysine Methyltransferase G9a). Conditions: G9a H3K9 monomethylation, AlphaScreen, 2 h; series mostly up to 59 µM.
Procedure, shortened: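 Using a bead-based AlphaScreen, monomethylated H3K9 product from 2 h room-temperature reactions (G9a 20 nM, peptide 500 nM, SAM 20 uM) was detected with 0.5 ug/mL rabbit anti-H3K9me1 antibody.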
Also: nearly all actives have a fitted effect of over 75% in size.
Potency is read from the fitted curve at half-maximal effect.

Histone-lysine N-methyltransferase EHMT2 (Homo sapiens), sequence (Q96KQ7 913-1193 limits assumed): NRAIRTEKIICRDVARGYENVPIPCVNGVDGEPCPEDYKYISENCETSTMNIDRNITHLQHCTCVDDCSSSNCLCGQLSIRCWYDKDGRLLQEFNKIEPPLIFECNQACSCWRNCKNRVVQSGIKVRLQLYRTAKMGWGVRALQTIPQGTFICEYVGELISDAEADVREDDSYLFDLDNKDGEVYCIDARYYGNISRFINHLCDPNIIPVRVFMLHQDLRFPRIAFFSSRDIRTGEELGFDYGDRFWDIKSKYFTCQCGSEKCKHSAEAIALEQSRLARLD

SMILES | activity, negative = inhibition | Potency
C=CCNC(=S)NNC(=O)c1cc(Cl)ccc1OC |  | inactive
O=S(=O)(NC1CCN(S(=O)(=O)c2ccc3c(c2)OCCO3)CC1)c1c(F)cccc1F | 3.66% [at 12.7 µM] | 
NC(=O)c1sc(-c2ccsc2)cc1N |  | 14.1 µM (active)
C=CCOC(=O)C1=C(C)NC(C)=C(C(=O)OCC=C)C1c1cccs1 |  | inactive
COc1ccc(CCc2nc(-c3cccs3)no2)cc1 |  | inactive
O=C(O)/C=C/C(=O)NNc1ccc([N+](=O)[O-])cc1 |  | 7.94 µM (active)
CCC(Sc1nc2n[nH]c(C)c2c(=N)n1-c1ccccc1Cl)C(=O)N(CC)CC (stereo unspecified) |  | inactive
CCOc1cc2[nH]c(=O)n(Cc3ccc(C(=O)NCCN(CC)CC)cc3)c(=O)c2cc1OCC |  | inactive
CCCCN(CC)C(=O)c1ccc2c(c1)OCO2 |  | inactive
Cc1coc2c(O)cc3c(c12)OC1(N2CCCCC2)C(=O)NCCCC31 (stereo unspecified) |  | 7.94 µM (active)
Cc1cc(/C=C2/SC(=O)N(CC(=O)N3CCCC3)C2=O)c(C)n1C |  | 50.1 µM (active)
CCOc1ccc(C(C)NC(=O)CN2C(=O)NC3(CCCCC3)C2=O)cc1OCC (stereo unspecified) |  | inactive
O=C(NCCc1ccccc1)c1ccc2c(c1)N(Cc1ccccc1)C(=O)c1ccccc1S2(=O)=O |  | inactive
Cc1ccc(C(=O)CNc2ccc(F)cc2)cc1 |  | inactive
Cc1ccc(NC(=S)N(CCN(C)C)Cc2cccs2)cc1C | -39.7% [at 102 µM] | 
COc1cc(C2c3c(oc4ccccc4c3=O)C(=O)N2c2nc(C)c(C)s2)ccc1O (stereo unspecified) |  | inactive
CCOc1cc(/C=C2\C(=N)N3N=C(C)SC3=NC2=O)ccc1OCCOc1ccccc1 |  | inactive
CN(C(=O)COC(=O)CCCc1c[nH]c2ccccc12)c1c(N)n(Cc2ccccc2)c(=O)[nH]c1=O |  | inactive
Cc1ccc2nc(COc3ccccc3NC(=O)Nc3ccc(F)c(Cl)c3)cc(=O)n2c1 |  | inactive
COc1ccccc1C(=O)NCCC(=O)NN1C(=O)NC2(CCCCC2)C1=O |  | 50.1 µM (active)
O=S(=O)(Nc1cc(S(=O)(=O)N2CCOCC2)ccc1N1CCCC1)c1cccs1 |  | 20 µM (active)
O=S(=O)(ON(c1ccccc1)S(=O)(=O)c1ccccc1)c1ccccc1 |  | inactive
O=C(CN1C(=O)CCn2nc(-c3ccccc3)cc21)NCc1ccccc1 |  | inactive
CN(C)c1ccc(-n2cccc2/C=C2/SC(=Nc3ccc(F)cc3)NC2=O)cc1 |  | inactive
CCOC(=O)C1CCC(CN(Cc2ccc(OC)cc2)S(=O)(=O)c2ccc(F)c(C(=O)Nc3cc(C)ccc3C)c2)CC1 (stereo unspecified) |  | inactive
CCCN1CCN(CCCNC(=O)Cn2nc(CC)n3c(cc4occc43)c2=O)CC1 |  | inactive
